In PubChem BioAssay AID624351 (Southern Research Specialized Biocontainment Screening …, 2012):
Screen size: about 2,400 compounds; about 1,400 (58%) were called active. The set was probably picked from earlier hits. This is one part of the list. Unmarked numbers belong to inactive results.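 How the source made its calls: active means inhibition of 30% or more at any tested dose; inconclusive means primary hits over the limit that were never retested; inactive means the rest.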

experiment: ADP Hunter readout inhibition without MgcRacGAP – biochemical, coupled enzyme counter-screen, artefact control for MgcRacGAP inhibitor project, dose response (AID 624351); details: fluorescence, no MgcRacGAP; series mostly up to 80 µM; inhibition: at the top concentration;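 further: signal is the ADP detection kit reading of free GDP without any GAP enzyme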;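 on inhibition: 0% = median positive control wells and 100% = median negative control wells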

Structure (SMILES)	inhibition [%]	IC50
N#Cc1c(Nc2ccccc2)s[nH]c1=O	3.41	
COc1cc(/C=C(\C#N)C(=O)Nc2ccc3c(c2)OCCO3)ccc1O		32.5 µM (active)
COc1cc(/C=N/NC(=O)Cn2nnc3ccccc32)ccc1O		20.7 µM (active)
CN(C1CCCCC1)S(=O)(=O)c1cccc2nsnc12	4.2	
N=C1/C(=C\c2ccc(Br)o2)C(=O)N=C2SC(CC(=O)N3CCOCC3)=NN12	2.42	
CN(C)CCO/N=C(\c1ccc(Br)cc1)c1cccnc1	17.3	
C[n+]1c(-c2ccccc2)cc2c(=Cc3ccccc3)c3ccccc3n21	1.82	
Cc1ccccc1C1=C/C(=C(\SS/C(C(=O)c2ccc(OCC(=O)O)c(Cl)c2Cl)=C2\C=C(c3ccccc3C)SS2)C(=O)c2ccc(OCC(=O)O)c(Cl)c2Cl)SS1	7.13	
O=C(Oc1ccc2c(c1)OCO2)c1ccncc1	20	
Cc1cc2[nH]c3c(c[n+](C)c4ccccc34)c2cc1C	21.4	
Cc1ncc(CO)c(/C=N/Nc2ccc(C(F)(F)F)cn2)c1O	-1.58	
Oc1ccc(C=NNc2ccccn2)c(O)c1		20.8 µM (active)
CCc1ccc(O)c(N=Cc2cccc(C)c2O)c1		50.5 µM (active)
COC(=O)/C(=C/Nc1ccc(O)cc1)[N+](=O)[O-]		23.9 µM (active)
COc1ccc(CCNc2nc(=S)[nH]c3cc(OC)c(OC)cc23)cc1OC	28.5	
COc1ccc(CN2CCN(Cc3cccc(F)c3)CC2)cc1OC	13	
CN(c1ccccc1)S(=O)(=O)c1cccc(C(=O)NCCc2ccc(O)c(O)c2)c1		71 µM (active)
COc1cc(/C=N/NC(=O)C2CCN(CC(O)COCc3ccccc3)CC2)ccc1O (configuration not stated)		34.1 µM (active)
COc1cc2c(cc1NCc1ccc3c(c1)OCO3)oc1ccccc12	13.4	
CN(C)c1ccc(C=c2c3ccccc3n3c2cc(-c2ccc(Cl)cc2)[n+]3C)cc1	23.3	
CC(=O)N1CCN(c2ccc(NCc3ccc(F)cc3)cc2)CC1		10.9 µM (active)
Nc1ccc2nc(Cc3ccccc3)[nH]c2c1		72.6 µM (active)

Structure (SMILES)	inhibition [%]	IC50
COc1cc(/C=N/NC(=O)c2ccc(=O)[nH]n2)ccc1O		26.3 µM (active)
CC1CCN(S(=O)(=O)c2ccc3c(c2)C(Cl)(Cl)C(=O)N3)CC1	5.46	
CC(=O)Nc1ccc(N=Nc2ccc(O)cc2)cc1		24.5 µM (active)
COc1ccc(N2C(=O)/C(=C/N(C)C)NC2=S)cc1		77.5 µM (active)
CCOc1ccccc1N1CCN(C/C=C/c2ccc(N(C)C)cc2)CC1	24.8	
COc1cc(/C=N/Nc2nc(C)cc(=O)[nH]2)ccc1O		24.9 µM (active)
CCOC(=O)CSc1nc(N)c(C(=O)Nc2ccc(N(C)C)cc2)s1		32.8 µM (active)
COc1ccc(C=Nc2ccc3[nH]ncc3c2)c(O)c1		38.4 µM (active)
COc1cc(/C=N/NC(=O)c2nc(-c3ccccc3)n(-c3ccccc3)n2)ccc1O		41.9 µM (active)
CN(C)c1ccc(/C=N/N2CCN(Cc3ccccc3Cl)CC2)cc1		71 µM (active)
CCOCCCNC(=O)CN1CCN(c2ccc(F)cc2)CC1	3.62	
Nc1c(/C=C2/C=CC(=O)C(O)=C2)c(=O)nc2sc(CC(=O)N3CCCC3)nn12		59.4 µM (active)
COc1cc(/C=C/C(=O)OCC(=O)Nc2ccc3c(c2)OCCO3)ccc1O		29.2 µM (active)
C#CCOCCOCCOCCNc1nc(N2CCN(C(=O)[C@H](CCCCN)n3cc([C@@H](N)CC(C)C)nn3)CC2)nc(N2CCN(C(=O)[C@H](CCCCN)n3cc([C@@H](N)CC(C)C)nn3)CC2)n1	2.16	
O=[N+]([O-])c1ccccc1Nc1ccc(O)cc1		16.3 µM (active)
Cc1cc2[nH]c3c4ccccc4nc(C)c3c2cc1C	15.7	
NS(=O)(=O)c1ccc(Nc2nc(-c3ccc(O)cc3O)cs2)cc1		48.8 µM (active)
N#CCCN(CCC#N)c1nncs1	3.07	
COc1cc(/C=C/C(=O)OCC(=O)c2ccc(OC(F)F)cc2)ccc1O		58.2 µM (active)
Cn1c(N2CCOCC2)c(/C=N/O)c2ccccc21		60.1 µM (active)
NNc1cc([N+](=O)[O-])cc2c1C(=O)N(Cc1ccccc1)S2=O (configuration not stated)	-2.56	
CCOC(=O)c1[nH]c2ccccc2c1NC(=S)Nc1ccccc1		45.1 µM (active)

Structure (SMILES)	inhibition [%]	IC50
CN=c1scc(C)n1/N=C/c1cc(Br)c(O)c(Br)c1		69.6 µM (active)
Oc1ccc(-c2csc(NCc3ccco3)n2)cc1		24 µM (active)
CCOc1cc(/C=N/Nc2ncc(C)c(=O)[nH]2)ccc1O		38.9 µM (active)
CN(C)c1nc(Oc2ccc(/C=N/O)cc2)nc(N(C)C)n1	4.75	
COc1cc(-c2nc3ccc(C)cn3c2Nc2ccc3c(c2)OCCO3)ccc1O		34.4 µM (active)
CCN1/C(=C\c2ccc3ccccc3[n+]2CC)Sc2cc(C)ccc21	11.5	
COc1ccc(CN(C)CC(=O)Nc2ccc(Cl)cc2C(F)(F)F)c(OC)c1	15.9	
Cc1ccc(NC(=O)CCNCc2ccco2)cc1S(=O)(=O)N(C)C	17.8	
COc1ccc(/C=N/N2CCN(C)CC2)cc1O		42.6 µM (active)
COc1cc(-c2cc(-c3ccc(F)cc3)nc(N)c2C#N)ccc1O	-0.39	
COc1cccc(CNc2ccc(N3CCCCC3)cc2)c1OC		4.01 µM (active)
CC(C)COc1ccc(N)cc1OCC(C)C		46.2 µM (active)
Cc1cccc(N2C(=O)/C(=C\c3ccc(C(=O)O)cc3)c3ccccc3C2=O)c1	2.03	
O=C(Cc1cccs1)N/N=C\c1ccc(O)cc1		42.6 µM (active)
Cc1cc(SCC(=O)c2ccc(O)c(O)c2)nc2ccccc12		58.9 µM (active)
CCC(C)N1CCN(C(=O)c2cccs2)CC1 (configuration not stated)	11.1	
COc1cc(OC)cc(C(=O)N2CCN(Cc3ccc4c(c3)OCO4)CC2)c1	16.2	
Nc1ccc(N(c2ccccc2)c2ccc(N)cc2)cc1		9.3 µM (active)
CCOc1cc(C=NNC(=O)CCCC(=O)NN=Cc2ccc(O)c(OCC)c2)ccc1O		55.2 µM (active)
CCN1CCCC1CNCC(=O)Nc1ccc(OC(F)(F)F)cc1 (configuration not stated)	16.9	
CN(C)CCCn1c(SCc2ccc(Cl)cc2)nnc1-c1ccncc1	13	
COc1ccc2c(c1)-c1nc(/N=C/c3cccc(OC)c3O)sc1CC2		29.2 µM (active)

Structure (SMILES)	inhibition [%]	IC50
Cn1c(=O)c2[nH]c(=S)n(Cc3ccccc3)c2n(C)c1=O		18.4 µM (active)
S=c1[nH]nc(-c2ccco2)n1/N=C/c1ccc(Cl)cc1		51.2 µM (active)
COc1cccc2c3cccc(OC)c3c3[nH]cnc3c12	9.71	
CN(C)c1nc(=NCc2cccs2)ss1	8.07	
CC(=O)c1ccc(NC(=S)Nc2ccc3[nH]c(=O)[nH]c3c2)cc1	8.57	
CCOc1ccc(Nc2n[nH]c(=S)s2)cc1		42.5 µM (active)
N#C/C(=C/c1ccc(O)c(O)c1)C(=O)NCc1ccc(Cl)cc1		36.5 µM (active)
CCOC(=O)c1ccc(S(=O)(=O)Nc2nc3cc(S(=O)(=O)NC4=NCCCCC4)ccc3s2)cc1	2.82	
O=C(CCCC(=O)c1ccccc1)Nc1ccc(O)cc1		18.2 µM (active)
Cc1c(Cl)sn(-c2ccc(Cl)cc2)c1=O	9.28	
CCOc1ccccc1CN1CCC(N2CCOCC2)CC1	20.6	
COC(=O)C1=C(C)N(Cc2ccco2)C(=O)/C1=C\c1ccc([N+](=O)[O-])cc1	3.8	
CCCC1=NN2C(=N)/C(=C\c3ccc(SCc4ccco4)o3)C(=O)N=C2S1	-0.24	
Nc1ccc(N2CCN(c3cccc(Cl)c3)CC2)cc1		18.6 µM (active)
O=C(Cc1coc2cc(O)ccc12)NNC(=O)c1ccc(Br)s1		35.2 µM (active)
O=S(=O)(c1ccc(Cl)c(NC(=S)N/N=C/c2ccc(O)cc2)c1)N1CCOCC1		48.7 µM (active)
O=c1c2cc(F)ccc2sn1-c1ccccc1Cl	29.1	
CCN1/C(=C/c2ccc3cc(C)ccc3[n+]2CC)Sc2cc(C)ccc21	0.65	
COC(=O)c1ccc(CNC(=O)COC(=O)/C=C/c2ccc(O)c(OC)c2)cc1		31 µM (active)
CCOc1ccc(C2NC(=O)C(C#N)=C(S)N2c2ccc(OC)cc2)cc1OC (configuration not stated)	2.78	
S=c1[nH]nc2sc3ccccc3n12		32.3 µM (active)
CCn1nc(NS(=O)(=O)c2ccccc2[N+](=O)[O-])c2cc3ccc(C)cc3nc21	7.55	

Structure (SMILES)	inhibition [%]	IC50
Cc1ccc(OCCCCNC(C)(C)C)c([N+](=O)[O-])c1	20.2	
O=[N+]([O-])c1ccc(N2CCN(CCOCCO)CC2)c([N+](=O)[O-])c1	16	
COc1ccc(NC(=S)NNS(=O)(=O)c2ccc3ccccc3c2)c(OC)c1	22.1	
Cc1ccc(C(C2=C(O)CC(C)(C)CC2=O)C2C(=O)CC(C)(C)CC2=O)s1 (configuration not stated)	1.03	
COc1cc(/C=N/NC(=O)CCn2nnc3ccccc32)ccc1O		53.8 µM (active)
CCOc1cc(/C=N/NC(=O)c2ccc(=O)n(C)c2)ccc1O		60.4 µM (active)
CCN(CC)c1ccc(NC(=O)COC(=O)Cc2ccsc2)cc1		42.9 µM (active)
CCn1c2ccccc2c2cc(NC(=O)CNC)ccc21	22.4	
Cc1nc(Cl)cc(N/N=C/c2ccc(O)cc2O)n1		17.3 µM (active)
Cc1sc2ncnc(Nc3ccc(O)cc3)c2c1C		38.2 µM (active)
COc1ccccc1-n1c(=O)c2c3c(sc2n2c(=S)[nH]nc12)CCC3		44.9 µM (active)
O=C(/C=C/c1ccc([N+](=O)[O-])cc1)/C=C/c1ccco1	-25.6	
CN(CCCCCCN(C)Cc1ccccc1O)Cc1ccccc1O	24.3	
CCc1cc(/C(Cc2ccccn2)=N\O)c(O)cc1O		32.1 µM (active)
Nc1ccc(OCc2ccco2)cc1		58.6 µM (active)
COc1cc(/C=N/NC(=O)c2nonc2C)ccc1O		25.6 µM (active)
COc1cc(/C=C/C(=O)OCC(=O)N(C)Cc2ccccc2)ccc1O		34.7 µM (active)
COc1cc2cc(-c3ccc(O)cc3O)nc(C)c2cc1OC		45.1 µM (active)
CCN(CCNCC(O)COc1ccccc1C(C)C)c1cccc(C)c1 (configuration not stated)	26	
